The values that follow come from PubChem BioAssay (NCATS).

Experiment [1] deals with Cytochrome P450 1A2 (Homo sapiens) (UniProt P05177). Kind of experiment: p450-cyp1a2 (AID 410; calls by dose curve; also: potency is read from the fitted curve at half-maximal effect). Put shortly:
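Luminescent readout of luciferin formed from Luciferin-ME by human CYP1A2; data normalized against complete inhibition by 57 uM furafylline. Enzyme 20nM, substrate 100uM at Km, 100mM KPO4 buffer, 60 min reaction at room temperature.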

Experiment [2] has as its target Mitogen-activated protein kinase 10 (Mus musculus) (UniProt Q61831). Kind of experiment: JNK3 AlphaScreen Assay (AID 530; active = well fitted curve in either direction with a large enough effect, not every such curve was filed as active;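 also: kinase came from lysate of stimulated human HepG2 cells; signal reports phosphorylation of biotinylated GST-cJun 1-79 at Ser73 with 10 µM ATP; series mostly up to about 57 µM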). The essentials: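 Compound titrations were preincubated 15 minutes at room temperature with substrate, antibody and pre-activated JNK3-containing HepG2 lysate. Reactions were started with 10 uM ATP and stopped with EDTA-containing bead buffer for AlphaScreen detection.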

The target of experiment [3] is 3',5'-cyclic-AMP phosphodiesterase 4B (Homo sapiens) (UniProt Q07343). The experiment can be described thus: qHTS Assay for Inhibitors of PDE-IV (AID 607; active = well fitted activation curve with a large enough effect in the main read-out, with a control signal flat, not every such curve was filed as active). Put shortly: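 Cell-based read-out of cAMP via a modified cyclic nucleotide-gated channel and membrane potential dye (535/590 nm) in HEK293 cells expressing PDE4 endogenously. Compounds tested up to 22.9 uM final; 100 uM RO 20-1724 reference.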
Chain of 3',5'-cyclic-AMP phosphodiesterase 4B (Homo sapiens) (Q07343 whole entry, looked up): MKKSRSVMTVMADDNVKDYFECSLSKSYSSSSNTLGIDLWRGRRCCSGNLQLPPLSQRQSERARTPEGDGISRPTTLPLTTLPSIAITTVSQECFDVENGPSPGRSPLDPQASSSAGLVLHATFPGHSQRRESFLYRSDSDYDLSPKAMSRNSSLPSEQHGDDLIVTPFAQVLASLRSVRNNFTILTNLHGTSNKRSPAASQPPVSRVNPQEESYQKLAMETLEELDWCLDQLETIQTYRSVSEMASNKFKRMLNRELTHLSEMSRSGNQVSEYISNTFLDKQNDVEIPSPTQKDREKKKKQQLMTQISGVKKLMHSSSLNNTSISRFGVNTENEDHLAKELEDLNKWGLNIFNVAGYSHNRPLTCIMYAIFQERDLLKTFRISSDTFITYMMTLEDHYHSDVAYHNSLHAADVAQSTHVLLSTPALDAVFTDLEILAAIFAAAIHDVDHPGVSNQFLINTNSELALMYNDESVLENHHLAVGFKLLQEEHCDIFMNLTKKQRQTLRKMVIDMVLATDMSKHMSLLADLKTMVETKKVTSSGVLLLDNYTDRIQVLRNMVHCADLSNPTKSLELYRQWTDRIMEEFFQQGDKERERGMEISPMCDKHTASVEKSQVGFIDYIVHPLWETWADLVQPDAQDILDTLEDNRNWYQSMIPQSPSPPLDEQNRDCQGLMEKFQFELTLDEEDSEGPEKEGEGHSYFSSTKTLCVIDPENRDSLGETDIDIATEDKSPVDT
A general note: In qHTS, concentration-response curves come from the screen itself.

The target in experiment [4] is Cytochrome P450 3A4 (Homo sapiens) (UniProt P08684). Kind of experiment: qHTS Assay for Inhibitors and Substrates of Cytochrome P450 3A4 (AID 884). Also: nearly all actives have a fitted effect of over 50% in size. Also: potency is read from the fitted curve at half-maximal effect. Put shortly:
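20 nM human CYP3A4 with 25 uM Luciferin-PPXE (at KM) in 200 mM KPO4, preincubated 10 min with compound; NADPH regeneration started a 60 min RT reaction. Luciferin detected by luminescence, normalized to 57 uM ketoconazole as full inhibition.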

The target is the same in experiment [5]. The experiment can be described thus: qHTS Assay for Activators of Cytochrome P450 3A4 (AID 885). Also: nearly all actives have a fitted effect of over 65% in size. Put shortly: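 Signal was normalized against complete inhibition by 57 uM ketoconazole. The reaction used 20nM CYP3A4 with 25uM Luciferin-PPXE, 10-min compound preincubation and a 60-min NADPH-supported step at RT.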
The target of experiment [6] is Cytochrome P450 2D6 (Homo sapiens) (UniProt P10635). Kind of experiment: qHTS Assay for Inhibitors and Substrates of Cytochrome P450 2D6 (AID 891). Also: potency is read from the fitted curve at half-maximal effect; nearly all actives have a fitted effect of over 60% in size. Put shortly: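 Human CYP2D6 (5 nM) with 30 uM Luciferin-ME EGE (at Km) in 100 mM KPO4, compound preincubated 10 min, then NADPH regeneration system for 60 min at room temperature. Luciferin read by luminescence; normalized to 1.43 uM quinidine.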
Chain of Cytochrome P450 2D6 (Homo sapiens) (P10635 whole entry, looked up): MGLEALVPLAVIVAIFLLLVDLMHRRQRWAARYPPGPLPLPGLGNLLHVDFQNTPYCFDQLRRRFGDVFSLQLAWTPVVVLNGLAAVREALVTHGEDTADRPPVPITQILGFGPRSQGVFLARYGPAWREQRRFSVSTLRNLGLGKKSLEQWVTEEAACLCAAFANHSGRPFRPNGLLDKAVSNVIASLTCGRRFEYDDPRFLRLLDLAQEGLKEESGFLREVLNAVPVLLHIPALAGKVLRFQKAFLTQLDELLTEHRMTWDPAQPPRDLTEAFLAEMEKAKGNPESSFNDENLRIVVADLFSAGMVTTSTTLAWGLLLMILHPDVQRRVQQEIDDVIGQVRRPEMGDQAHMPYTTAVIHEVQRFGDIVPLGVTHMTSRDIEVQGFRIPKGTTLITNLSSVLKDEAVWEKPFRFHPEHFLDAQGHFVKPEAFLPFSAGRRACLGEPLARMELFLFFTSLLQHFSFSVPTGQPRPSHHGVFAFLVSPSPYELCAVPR

For experiment [7], the target named is Cytochrome P450 2C19 (Homo sapiens) (UniProt P33261). The experiment can be described thus: qHTS Assay for Inhibitors and Substrates of Cytochrome P450 2C19 (AID 899). Also: potency is read from the fitted curve at half-maximal effect; nearly all actives have a fitted effect of over 60% in size. The essentials:
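Luminescence readout of luciferin formed from 10uM Luciferin-H EGE (KM level) by 5 nM CYP2C19 in 50mM KPO4. 60 min NADPH-driven reaction at 37C after 10 min compound preincubation; data scaled to 57uM ketoconazole inhibition.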

Results filed as inconclusive are left out. The source made the active and inactive calls. Unless noted, calls follow the shape of the dose curve; as a rule, active = well fitted curve in the direction sought with a large enough effect; inconclusive = small, poorly fitted or top-dose-only effect, or another doubt; inactive = no such curve, though single readings can be large; an effect the other way counts as inactive or inconclusive.

Chain of Cytochrome P450 3A4 (Homo sapiens) (P08684 whole entry, looked up): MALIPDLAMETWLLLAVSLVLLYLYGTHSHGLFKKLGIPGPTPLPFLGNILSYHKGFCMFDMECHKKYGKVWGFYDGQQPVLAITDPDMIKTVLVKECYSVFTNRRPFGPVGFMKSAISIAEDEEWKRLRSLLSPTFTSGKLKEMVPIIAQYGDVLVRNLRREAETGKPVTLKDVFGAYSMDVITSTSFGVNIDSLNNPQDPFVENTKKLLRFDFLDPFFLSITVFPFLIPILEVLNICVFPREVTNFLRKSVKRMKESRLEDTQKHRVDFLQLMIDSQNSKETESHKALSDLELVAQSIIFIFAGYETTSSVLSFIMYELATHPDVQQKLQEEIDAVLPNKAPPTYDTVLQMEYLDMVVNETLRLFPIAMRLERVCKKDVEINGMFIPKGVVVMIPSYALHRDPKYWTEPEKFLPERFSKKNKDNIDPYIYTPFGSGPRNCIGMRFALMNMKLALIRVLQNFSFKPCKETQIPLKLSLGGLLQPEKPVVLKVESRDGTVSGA
Chain of Cytochrome P450 1A2 (Homo sapiens) (P05177 whole entry, looked up): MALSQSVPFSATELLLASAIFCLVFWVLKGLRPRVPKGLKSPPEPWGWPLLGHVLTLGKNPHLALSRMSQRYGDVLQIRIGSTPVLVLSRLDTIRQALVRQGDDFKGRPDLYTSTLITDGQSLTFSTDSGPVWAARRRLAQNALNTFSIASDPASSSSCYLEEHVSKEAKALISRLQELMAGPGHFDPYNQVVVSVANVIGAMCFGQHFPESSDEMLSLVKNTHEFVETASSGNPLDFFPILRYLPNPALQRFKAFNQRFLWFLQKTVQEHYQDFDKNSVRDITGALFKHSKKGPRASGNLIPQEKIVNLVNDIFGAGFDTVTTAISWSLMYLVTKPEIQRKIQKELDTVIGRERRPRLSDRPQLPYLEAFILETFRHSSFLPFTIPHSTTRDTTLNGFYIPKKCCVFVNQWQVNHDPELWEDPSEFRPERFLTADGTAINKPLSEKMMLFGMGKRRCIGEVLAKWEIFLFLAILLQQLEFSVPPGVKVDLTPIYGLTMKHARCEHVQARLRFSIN
Chain of Cytochrome P450 2C19 (Homo sapiens) (P33261 whole entry, looked up): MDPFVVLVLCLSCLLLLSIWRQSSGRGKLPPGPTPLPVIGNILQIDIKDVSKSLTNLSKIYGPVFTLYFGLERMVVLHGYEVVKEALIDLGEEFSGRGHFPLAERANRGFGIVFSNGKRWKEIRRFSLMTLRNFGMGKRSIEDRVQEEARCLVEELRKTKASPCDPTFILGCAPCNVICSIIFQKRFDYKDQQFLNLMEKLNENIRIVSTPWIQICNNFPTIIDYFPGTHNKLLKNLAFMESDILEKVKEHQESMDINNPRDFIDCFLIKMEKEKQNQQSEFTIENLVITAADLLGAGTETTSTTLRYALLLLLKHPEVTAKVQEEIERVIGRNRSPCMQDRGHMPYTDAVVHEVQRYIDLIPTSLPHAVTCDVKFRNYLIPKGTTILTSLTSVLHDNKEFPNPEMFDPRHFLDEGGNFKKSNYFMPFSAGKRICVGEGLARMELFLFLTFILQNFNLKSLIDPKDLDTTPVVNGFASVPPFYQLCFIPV

Consider `CC1(C)C(=O)C(c2ccccc2)=C2CN3C(=O)N(CCc4ccccc4)C(=O)C3(Cc3ccc(C(F)(F)F)cc3)C=C21` (centres undefined), for which the Potency result in experiment [1], in experiment [2], in experiment [3] and in experiment [5] was “inactive” throughout. In addition, the Potency in experiment [4] is 2 µM (active).

Regarding `C[C@@H](C(=O)Nc1ccc2ccccc2c1)[C@H]1C[C@]1(C)[C@H](NS(=O)(=O)c1ccc2ccccc2c1)c1ccccc1`, the Potency entry in experiment [1], in experiment [2], in experiment [3] and in experiment [5] was “inactive” each time. Moreover, the Potency is 7.94 µM (active) in experiment [4] and 3.16 µM (active) in experiment [6].

For `C#CCCCC(=S)Nc1ccccc1`, the Potency in experiment [1] is 12.6 µM (active). Further, the Potency entry in experiment [2], in experiment [3] and in experiment [5] was “inactive” throughout.

Take `COC(=O)[C@@]1(Cc2ccc(F)cc2)[C@@H]2[C@@H](CC(=O)[C@H]2CC(=O)C(=O)N2CCCC2)CN1C(=O)c1ccccc1`: the Potency result in experiment [1], in experiment [2], in experiment [3] and in experiment [5] was “inactive” throughout. Besides, the Potency in experiment [4] was 1.58 µM (active).

As to `COC(=O)C1(C)C=C2C(=C(c3ccccc3)C(=O)C2C)CN1` (centres undefined), the Potency in experiment [1] is 15.8 µM (active). For the same molecule, the Potency result in experiment [2], in experiment [3] and in experiment [5] was “inactive” throughout.

As for `CCCc1cc2c(n1CCc1ccc(Cl)cc1)C(C)C1CN(C(=O)c3ccccc3)C(C)(C(=O)OC)C21` (centres undefined), the Potency in experiment [1] is 25.1 µM (active); in experiment [4] it was 5.01 µM (active); in experiment [6], 5.01 µM (active). Besides, the Potency entry in experiment [2], in experiment [3] and in experiment [5] was “inactive” throughout.

Regarding `CCCC[C@H]1C[C@@H]1[C@@H]1N(P(=O)(c2ccccc2)c2ccccc2)C[C@@](O)(c2ccccc2)CC12CC2`, the Potency result in experiment [1], in experiment [2], in experiment [3] and in experiment [5] was “inactive” each time. In addition, the Potency in experiment [4] was 2 µM (active).

As for `CC1(C)C(=O)C(c2ccccc2)=C2CN3C(=O)N(CCc4ccccc4)C(=O)C3(Cc3ccc(F)cc3)C=C21` (centres undefined), the Potency in experiment [1] is 15.8 µM (active); in experiment [4], 3.16 µM (active). In addition, the Potency entry in experiment [2], in experiment [3] and in experiment [5] was “inactive” each time.

Consider `COC(=O)[C@@]1(Cc2ccccc2)[C@H]2c3cc(C(=O)N4CCCC4)n(CCc4ccccn4)c3C[C@H]2CN1C(=O)c1ccccc1`, for which the Potency result in experiment [1], in experiment [2], in experiment [3] and in experiment [5] was “inactive” in each case. Besides, in experiment [4], the Potency was 2 µM (active).

As for `C[C@@H](C(=O)Nc1ccc2ccccc2c1)[C@H]1C[C@]1(C)[C@H](NC(=O)Oc1ccc(F)cc1)c1ccccc1`, the Potency entry in experiment [1], in experiment [2], in experiment [3] and in experiment [5] was “inactive” each time. The Potency is 0.794 µM (active) in experiment [4] and 2.51 µM (active) in experiment [6].

Regarding `COC(=O)[C@H]1C[C@@H]1[C@H](NC(=O)c1cc(C)on1)c1ccccc1`, the Potency in experiment [1] is 15.8 µM (active). For the same molecule, the Potency result in experiment [2], in experiment [3] and in experiment [5] was “inactive” in each case.

With `C=C(CC1([C@@H](NP(=O)(c2ccccc2)c2ccccc2)[C@H]2C[C@@H]2CCCC)CC1)c1cccc(OC)c1`, the Potency in experiment [1] was 12.6 µM (active); in experiment [4], 2.51 µM (active). Further, the Potency entry in experiment [2], in experiment [3] and in experiment [5] was “inactive” throughout.

In the case of `COC(=O)Cn1c(C(=O)N2CCCC2)cc2c1C[C@H]1CN(C(=O)c3ccccc3)[C@@](Cc3ccc(F)cc3)(C(=O)OC)[C@@H]21`, the Potency in experiment [1] is 15.8 µM (active); in experiment [4], 3.16 µM (active). The Potency result in experiment [2], in experiment [3] and in experiment [5] was “inactive” each time.

For the molecule `COC(=O)[C@H]1C[C@@H]1[C@H](NC(=O)c1ccccc1)c1ccccc1`, the Potency in experiment [1] is 15.8 µM (active); in experiment [7], 7.94 µM (active). Also, the Potency entry in experiment [2], in experiment [3] and in experiment [4] was “inactive” each time.

Take `CCc1c2c(nc3cccc(C(C)C)c13)-c1cccc(=O)n1C2`: the Potency in experiment [1] was 0.501 µM (active). In addition, the Potency entry in experiment [2], in experiment [3] and in experiment [5] was “inactive” each time.

As for `C[C@H]1C2=C3C(CC[C@H]4C(OCc5ccc(F)cc5C(F)(F)F)OC[C@](C)([C@@H]34)N(C(=O)OC(C)(C)C)C2)C(CO)C1CO` (some centres undefined), in experiment [1], the Potency is 15.8 µM (active). Also, the Potency entry in experiment [2], in experiment [3] and in experiment [5] was “inactive” throughout.

Take `COC(=O)[C@@]1(Cc2ccccc2)[C@H]2c3cc(C(=O)N4CCCC4)n(Cc4nc5ccccc5[nH]4)c3C[C@H]2CN1C(=O)c1ccccc1`: the Potency is 12.6 µM (active) in experiment [1], 1.26 µM (active) in experiment [4] and 7.94 µM (active) in experiment [6]. In addition, the Potency entry in experiment [2], in experiment [3] and in experiment [5] was “inactive” in each case.

Consider `O=C(NCc1cc(F)cc2c1OCCO2)[C@H]1C[C@@H]1[C@H](NP(=O)(c1ccccc1)c1ccccc1)c1ccccc1`, for which the Potency in experiment [1] is 15.8 µM (active). Further, the Potency result in experiment [2], in experiment [3] and in experiment [5] was “inactive” throughout.

In the case of `C[C@@H](C(=O)NCCF)[C@H]1C[C@]1(C)[C@H](NC(=O)OCc1ccccc1)c1ccccc1`, the Potency was 15.8 µM (active) in experiment [1], 3.98 µM (active) in experiment [4] and 6.31 µM (active) in experiment [6]. Moreover, the Potency result in experiment [2], in experiment [3] and in experiment [5] was “inactive” throughout.

Turning to `O=C(N[C@@H](c1ccccc1)[C@@H]1C[C@H]1C(=O)NCc1ccccn1)OCc1ccccc1`, the Potency is 10 µM (active) in experiment [1], 6.31 µM (active) in experiment [4] and 7.94 µM (active) in experiment [7]. The Potency entry in experiment [2], in experiment [3] and in experiment [5] was “inactive” throughout.

For `CCCCCC1=C2CNC(CCC)(C(=O)OC)C=C2C(C)C1=O` (centres undefined), the Potency in experiment [1] is 31.6 µM (active). Also, the Potency entry in experiment [2], in experiment [3] and in experiment [5] was “inactive” throughout.

Consider `C[C@@H](C(=O)NCc1ccc(S(C)(=O)=O)cc1)[C@H]1C[C@]1(C)[C@H](NC(=O)OCc1ccccc1)c1ccccc1`, for which the figures for the Potency in experiment [1], in experiment [4] and in experiment [6] were 12.6 µM (active), 3.16 µM (active) and 0.398 µM (active), respectively. The Potency result in experiment [2], in experiment [3] and in experiment [5] was “inactive” each time.

With `CCCC1(C(=O)OC)C=C2C(=C(C(C)C)C(=O)C2C)CN1` (centres undefined), the Potency entry in experiment [1], in experiment [2], in experiment [3] and in experiment [5] was “inactive” each time.
